Source: the supplement of paper PMC5499739
In all, about 16,000 sequences were measured (“Z-score”: median about -0.37, highest 2% from about 3.2 on). For the sample, the highest values were picked, then their nearest neighbours and some sequences at random.

Test system: RBM10 RRM1-ZnF (GST-tagged construct)
Assay: RNAcompete 7-mer binding Z-score; higher = stronger binding preference
Procedure: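 RNAcompete: 20 pmol GST-tagged RBM10 RNA-binding constructs were incubated with a designed RNA pool of about 241,000 sequences up to 41 nt (1.5 nmol) on glutathione beads for 30 min at 4 °C and washed. Bound RNAs were identified by microarray hybridisation. Each RNA 7-mer is scored by a one-sided Z-score of its enrichment, computed over probes that contain the 7-mer within longer pool sequences.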

Sequence | RNAcompete 7-mer binding Z-score
GUAUGUG | 1.07
AUACACC | -0.795
UUGGUUC | -0.344
UAUGGAG | 1.67
AAGGUGC | 2.39
GACUCUA | -0.642
AGGUAUG | 2.16
AUCCUAC | -0.87
AAAAUAU | -0.324
AGGAAUA | 0.881
GGAGCGA | 2.71
UAUAAUA | -0.412
UGGAACG | 2.13
AGCCUUU | -1
AGCUGGA | 0.8
UCUUGAA | -0.785
GAGGUGG | 3.35
ACAGCGA | -0.0674
GAAAAGG | 4.26
UCGGUGU | 0.524
CGGGGGA | 3.17
GCAAGGU | 1.94
AUGAAGG | 2.96
AGAAGAA | 1
ACUCGGG | 0.667

Sequence | RNAcompete 7-mer binding Z-score
GGAGGGG | 4.57
UGUAGAG | 0.923
CAAAAGG | 0.888
UGGGAGG | 4.4
UCUGGUA | -0.435
UGACAGG | 2.13
AGUCGUG | 0.124
CGAACGG | 1.21
CGACCGA | -0.519
UGGAGGC | 1.96
GGGGAUG | 4.52
AUAGAGG | 1.55
UGGUAGG | 2.98
GGGUAUG | 4.08
CUAGCGA | -0.347
CGGUUGG | 2.56
UAAGGAG | 1.97
AGGGUGC | 2.6
CCGUGCC | -0.532
CCAGGGU | 1.29
UUUCGUC | -0.811
AGGAGGG | 3.53
AUAGAAU | -0.132
GAGAGGG | 2.7
AGGGAUU | 2.3

Sequence | RNAcompete 7-mer binding Z-score
GGAUGUG | 3.43
AACCGGC | -0.6
GUGAGGA | 2.69
GGCCUGC | -0.428
ACGCUCU | -0.688
GAACCAG | -0.0934
UCGAAGA | -0.171
AGGGAAC | 2.57
GGGUAGU | 3.11
GUUAUUC | -0.513
ACCGUAU | -0.746
AGUGGGG | 4.49
ACAGGGG | 3.33
UUCAAAU | -0.607
CUCGCAG | -0.11
GGGAAAA | 3.4
AGAGAAG | 1.63
GUCCGGU | 0.082
GCCAGAC | -0.386
AGGGGAG | 2.9
CCGCUCC | -0.474
UGGGGGA | 3.71
GUGGUGG | 3.9
GAUGGAC | 1.78
UUGAGGG | 3.4

Sequence | RNAcompete 7-mer binding Z-score
GAAGGUG | 4.59
CCAAUCU | -0.802
GAGCGGA | 3.98
GGCUUUA | -0.418
AAAUGGG | 4.08
AGAUGAG | 1.43
UAGGUCC | -0.165
UCGCACU | -0.565
UGAAUGG | 2.5
GUAGGUA | 2.15
GGGCGAA | 2.22
UAAACAA | -0.392
CCAGGGG | 1.46
AGUGGAU | 2.35
GGACGUA | 0.833
CAAGGAA | 1.48
AACGUCA | -0.574
UGUCUCU | -0.649
CAUGGAA | 1.1
CGGACGG | 1.32
UCCAGAG | -0.35
ACGAGGU | 0.959
CGGAGGG | 2.91
UUGUGGG | 2.83
GAUGGAU | 2.6

Sequence | RNAcompete 7-mer binding Z-score
GAGGGUA | 3.95
GUAGGAC | 1.4
AGUGGAC | 1.34
AAGGCCA | -0.00896
UGGAGGA | 2.87
GGAGCGC | 1.27
GAGGACC | 0.235
GAUGAGG | 3.56
UGGGGGU | 3.87
UACGAGU | -0.155
AGGGGCA | 2.47
CCCCGAC | -0.0772
AUAAGGG | 3.77
AGAUGCG | 0.111
AUACAAU | -0.539
UGCGGGC | 1.13
UGGAGUG | 3.08
AAUGCCC | -0.613
CUUGCCU | -0.824
UCCUUUG | -0.876
CCUUGUA | -0.733
UAUAGGG | 2.69
UCUGUGA | -0.581
UUUAGGC | -0.321
GAGCGGU | 1.72

Sequence | RNAcompete 7-mer binding Z-score
GAGGGAA | 3.42
GAUACGU | -0.022
AUGGGCA | 2.11
UGGGUAA | 2.97
GUAUGGA | 2.12
CGGUAAG | 1.26
GUGGGUU | 3.11
CUACAGA | -0.636
GAAGGGC | 2.98
CGGGGAA | 2.71
AGAUGGA | 2.97
UAAUGCA | -0.386
GCCAGUA | -0.288
GGGGUGU | 4.3
AAUGGAC | 2.03
UACAAGA | -0.295
UAUGGCG | 0.537
AGGUGGG | 3.76
GAGACCA | -0.126
GAGGAUG | 3.1
AGCAACA | -0.158
CACGCGC | -0.366
UUUUUAA | -0.652
CCGGAGC | 0.0625
AUACUAG | -0.337

Sequence | RNAcompete 7-mer binding Z-score
UUGGGUU | 2.66
GCGGGGC | 2.47
ACCGGGU | 0.631
GGGAGGA | 3.47
CAGCAAC | -0.539
GGCGGGG | 3.96
AGGGAAA | 4.7
UAGUAGU | -0.035
UGACUCA | -0.48
AAGCAUG | -0.035
GUGGGUG | 4.14
ACUUAUG | -0.655
UGGGGUC | 2.57
UUGUUAC | -0.373
UGGAAGG | 4.12
CACCAAU | -0.639
GAGGGAU | 3.16
UGGGCGG | 3.38
CGGAAGA | 0.923
GUACCAG | -0.035
AGGGAUG | 4.59
GAAUGCU | -0.184
UCUCCCC | -0.587
CGGAUGU | 1.04
AGUCACG | 0.0138

Sequence | RNAcompete 7-mer binding Z-score
GAGAUGG | 3.54
AGGAACC | -0.139
UGGGGAG | 3.36
AAGGUUU | 2.51
AAAGGAG | 3.8
CGCGGGA | 1.05
UGAGGGC | 2.27
UAAAUAG | -0.0674
AGGUAGG | 3.53
CGAACAU | -0.503
AGAAGGU | 3.26
GGGUGGU | 4.8
GCGUCAC | -0.0252
UCUGGGU | 0.81
ACAGGGC | 1.84
AAACCCC | -0.597
GGGUAAC | 2.4
CCUCUUA | -0.85
UGUUUAG | -0.0155
ACAGAGG | 1.59
GUUUCAC | -0.597
ACGUCAU | -0.513
AGGAGGU | 2.47
GCGGGGG | 3.94
UAUGGAA | 1.22

Sequence | RNAcompete 7-mer binding Z-score
UAGUUAA | -0.373
UUGCCGU | -0.659
AGUGGUA | 2.01
GAUGGUG | 3.27
CGCGGCG | 1.25
AUAGCAG | 0.358
AUGGAAC | 1.99
AGAGGUG | 2.04
UCAGUAA | -0.461
GUGGGGG | 4.47
AUGGGUA | 3.54
ACUUAGU | -0.435
AAGGGCU | 1.62
UGCUAGA | -0.233
AUGUGGA | 2.27
CGAGGGA | 2.84
UUCGUAA | -0.802
CCUAGUG | -0.266
AUAGGCA | 0.686
GGGGUUC | 1.79
AGAGUGA | 0.81
ACCAGGA | 0.823
AAACCCA | -0.701
UAUGGGG | 3.4
CUGCGGC | 0.0138

Sequence | RNAcompete 7-mer binding Z-score
AGAGCGG | 1.43
GGGGGGA | 3.3
GCUUCCC | -0.665
UUAACGU | -0.324
ACUCUAA | -0.685
AAUGGUU | 2.44
GUCGGAA | 0.8
UGGGUAC | 2.69
UGGUGGA | 2.86
GAGCUGG | 1.88
GAGGGGG | 2.9
GUAGGGG | 4.54
UAGCGGA | 1.13
GUCAGCC | -0.448
AGGUGAU | 1.8
UAAAUAU | -0.425
GGGGAUU | 2.75
UCGGGGA | 1.6
GGACAGG | 3.3
GUGACGG | 2.02
AAGGGUC | 1.72
AUAGGUG | 2.64
GGGGUAA | 4.14
CCUCGCU | -0.681
CGGCGGG | 2.07

Sequence | RNAcompete 7-mer binding Z-score
CAUGGGG | 2.42
GGUAGUG | 2.47
AAUCGAA | -0.181
GAUAUGC | -0.0577
GACGAAC | -0.181
GAGGGUU | 3.03
UGUACAU | -0.422
GCUAUGC | -0.269
GGUUAGC | 1.12
CCUAAGG | -0.344
GGAGGAA | 2.93
UCAUUAA | -0.509
GGGGGAG | 3.22
CCACGUA | -0.578
AUGUAAG | 0.397
UCGCGUA | -0.532
ACUGGGG | 1.89
CAGCGCG | -0.324
GUUCUGU | -0.431
UGCUGUG | -0.119
UGGUGGU | 2.8
ACGGGAA | 3.12
GAGGAAU | 1.58
CAAGGGU | 2.65
GGGUGUA | 3.43

Sequence | RNAcompete 7-mer binding Z-score
CAGUGGG | 2.24
AUGGGUU | 2.89
CGAUUGG | 0.949
GGGAGAU | 2.7
GAGGGGU | 3.59
CUCAAUA | -0.802
AGAAAGG | 4.58
UAGGGCG | 2.22
CGCUUAU | -0.649
UACCAAC | -0.668
CGGGGGU | 3.46
GUGGGCG | 3
GUGCUAA | 0.153
AAGGUAA | 2.97
CAAGUAA | -0.275
AGUCCCA | -0.714
AUAGGGG | 3.9
UCGUACU | -0.539
UACCCAG | -0.659
GGGCCGU | 0.53
UUCACGG | -0.448
GUUUUAC | -0.591
AACGACU | -0.457
AAGGUUG | 3.49
UUAGGCU | 0.095

Sequence | RNAcompete 7-mer binding Z-score
GGGAGCG | 3.35
AUGCGAG | 0.569
AUCGGGU | 1.7
AGAAGAG | 1.64
CUGAAGG | 1.22
GCGCCCC | -0.0934
GGGUUGA | 3.8
GGAAGGU | 4.23
AGGGUCG | 1.41
GGGGAAG | 4.31
AGGGAUA | 4.2
UGUAGGU | 1.75
UCGGGGU | 2.07
CCACUGG | -0.152
CGAGCGU | 0.0495
UGGGUAU | 2.37
GGGGAAA | 3.19
UAGGGGA | 3.71
AUCUAAA | -0.451
AUGGUAG | 2.74
GCAAGGA | 2.4
AGGAUGC | 1.03
CAAGGUG | 1.76
GCGCAAA | -0.181
UGGGUUG | 3.04

Sequence | RNAcompete 7-mer binding Z-score
UGGUACG | 1.43
CGGUGGU | 1.64
GCAGGCA | 0.495
AGAUGGU | 1.71
CUGGAGA | 0.501
AGGGGAA | 3.57
UGGGGGG | 4.02
GUGUUAA | -0.0447
AGGGGAU | 3.64
UUCUUUG | -0.659
AAUGGAA | 3.35
GGGGGGC | 2.37
AUUGGGU | 2.9
GGUGGGA | 4.26
GGACAAU | 0.927
AGUGGGA | 4.13
GAUUGGC | 0.953
AAUUGGG | 2.54
UGGAUGG | 4.14
CACCUUG | -0.516
UUAUCGG | -0.171
CAGCCUG | -0.513
UCAACAC | -0.461
AGGAGUG | 2.91
AUUUUCG | -0.87

Sequence | RNAcompete 7-mer binding Z-score
AUAAGGU | 1.72
AUGGAUA | 2.89
UAGGGAG | 3.25
ACCGUUC | -0.948
CCGGGUA | 0.625
GAGUUAA | 0.29
GCAUUCG | -0.444
GGCUUAG | 0.527
GGUAGCG | 1.67
UGAAAGG | 3.05
GGGAGCC | 0.917
AGGCGCA | 0.0528
CGGGAUA | 1.56
GUUAGGU | 1.86
CGCCAUA | -0.594
GUUGGAA | 1.84
AAGGGAU | 3.65
